Measured values reported in PMC5700166.

target: GST-Hu-p50 (Homo sapiens, UniProt P19838 7-356); experiment: protein-binding microarray (PBM); PBM: ~300 nM protein, 6 mM HEPES pH 7.8, 80 mM KCl, 0.5 mM EDTA, 0.5 mM EGTA, 6% glycerol, 35 ng/ul poly-dIdC, 1% milk, 1 h, room temperature; Ap Aiptasia and Nv Nematostella (sea anemones) / Co Capsaspora / Aq Amphimedon (sponge) / Dm Drosophila / Hu human; RHD is the Rel homology domain; high values mean tight binding; details: dsDNA, one strand shown
Sequence (P19838 7-356): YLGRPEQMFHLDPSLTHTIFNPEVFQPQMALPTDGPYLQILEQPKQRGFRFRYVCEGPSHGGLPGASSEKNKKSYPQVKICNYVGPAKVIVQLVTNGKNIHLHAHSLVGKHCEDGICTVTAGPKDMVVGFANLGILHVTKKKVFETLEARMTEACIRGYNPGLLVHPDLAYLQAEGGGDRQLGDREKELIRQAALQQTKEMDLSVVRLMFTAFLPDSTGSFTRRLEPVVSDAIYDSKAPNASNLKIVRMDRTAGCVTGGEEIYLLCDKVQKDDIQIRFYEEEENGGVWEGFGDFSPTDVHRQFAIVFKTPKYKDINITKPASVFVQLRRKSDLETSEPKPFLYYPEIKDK

**Q.** How did the binding signal turn out when “CCGATTAACATCAATTAGGTGGGTGATGTTAATCGGGTCTTGATTCGCTTGACGCTGCTG” was run?
**A.** 1.64 z-score

**Q.** How did the binding signal turn out when “CCGATTAACATCACGGAAATTTCTGATGTTAATCGGGTCTTGATTCGCTTGACGCTGCTG” was run?
**A.** 1.83 z-score

**Q.** For “CCGATTAACATCAGTGATTAAGGTGATGTTAATCGGGTCTTGATTCGCTTGACGCTGCTG”, which binding signal is on record?
**A.** 1.25 z-score

**Q.** How did the binding signal turn out when “CCGATTAACATCAGGAACACCCCTGATGTTAATCGGGTCTTGATTCGCTTGACGCTGCTG” was run?
**A.** 2.26 z-score

**Q.** For “CCGATTAACATCAATTTTTGCCCTGATGTTAATCGGGTCTTGATTCGCTTGACGCTGCTG”, which binding signal is on record?
**A.** 1.07 z-score

**Q.** With “CCGATTAACATCAGGAAACACCATGATGTTAATCGGGTCTTGATTCGCTTGACGCTGCTG” as the sequence, how does the binding signal read?
**A.** 1.95 z-score

**Q.** How did the binding signal turn out when “CCGATTAACATCAGGGGAAGAAATGATGTTAATCGGGTCTTGATTCGCTTGACGCTGCTG” was run?
**A.** 5.16 z-score

**Q.** With “CCGATTAACATCACCTTCTTTACTGATGTTAATCGGGTCTTGATTCGCTTGACGCTGCTG” as the sequence, how does the binding signal read?
**A.** 1.59 z-score

**Q.** Which binding signal does the source give for “CCGATTAACATCAGGGGAATGGATGATGTTAATCGGGTCTTGATTCGCTTGACGCTGCTG” here?
**A.** 4.59 z-score

**Q.** With “CCGATTAACATCAAGCCCCCCCATGATGTTAATCGGGTCTTGATTCGCTTGACGCTGCTG” as the sequence, how does the binding signal read?
**A.** 3.88 z-score

**Q.** How did the binding signal turn out when “CCGATTAACATCAATAGTTCCCCTGATGTTAATCGGGTCTTGATTCGCTTGACGCTGCTG” was run?
**A.** 5.26 z-score

**Q.** With “CCGATTAACATCATCTTTTTACTTGATGTTAATCGGGTCTTGATTCGCTTGACGCTGCTG” as the sequence, how does the binding signal read?
**A.** 1.01 z-score

**Q.** Which binding signal does the source give for “CCGATTAACATCAGGAATCCCACTGATGTTAATCGGGTCTTGATTCGCTTGACGCTGCTG” here?
**A.** 1.55 z-score

**Q.** For “CCGATTAACATCAAAGATTTCCCTGATGTTAATCGGGTCTTGATTCGCTTGACGCTGCTG”, which binding signal is on record?
**A.** 4.86 z-score
